# ALOX12 inh – Primary qHTS assay for inhibitors of human arachidonate 12S-lipoxygenase (ALOX12): Round 2; Polyunsaturated fatty acid lipoxygenase ALOX12 (Homo sapiens), P18054; Potency, µM (highest dose often 108 µM), for inactives: at the highest dose activity change, negative = inhibition, usual class: inhibitors; purified 12hLO, xylenol orange hydroperoxide absorbance; 1.1% of 580,000 active; also: potency is read from the fitted curve at half-maximal effect
#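 Purified human 12hLO at 150 nM in 25 mM Hepes, 0.01% Triton X-100, pH 7.0, preincubated 15 min at room temperature with compound. Reaction started with 40 uM arachidonic acid, 30 min at room temperature. Hydroperoxide measured by Fe-xylenol orange, 573/405 nm absorbance ratio.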
# IL-1B inflam inh – qHTS for Inhibitors of Inflammasome Signaling: IL-1-beta AlphaLISA Primary Screen; activity change, % at 57.5 µM; THP-1 LPS/ATP IL-1B secretion, AlphaLISA, 16 h; hits give low values; 4.7% of 360,000 active; AID 743279, 2014; in the data active = activity change below about -50%; inconclusive = mostly about -30% to -49%
#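 THP-1 cells pretreated 1 hr with compounds (up to 57.5 uM final), then stimulated with LPS (250 ng/mL final) plus ATP (1.25 mM final); secreted IL-1B measured by AlphaLISA after 16 hr, decreased signal indicating inhibition.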
# DT40 TDP1 no CPT – qHTS for Inhibitors of human tyrosyl-DNA phosphodiesterase 1 (TDP1): qHTS in cells in absence of CPT | Potency, µM (titrated, usually from 46.2 µM), for inactives: at the top dose activity change, negative = growth inhibition, most hits filed as inhibitors | DT40 Tdp1-/- hTDP1 cells, no CPT, ATP luminescence, 48 h | 15% of 420,000 active; also: potency is read from the fitted curve at half-maximal effect; nearly all actives have a fitted effect of over 55% in size
#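 Chicken DT40 Tdp1-/- cells complemented with human TDP1, screened without camptothecin (DMSO vehicle only), 400 cells/well. Compounds pin-transferred, cells incubated at 37 °C for at least 48 hr. Growth read as ATP-dependent luminescence (CellTiter-Glo, 30 min at RT).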
# HT1080-NT tox – qHTS for induction of synthetic lethality in tumor cells producing 2HG: qHTS for the HT-1080-NT fibrosarcoma cell line; Potency, µM (doses to about 46.1 µM), without a hit: at the top dose activity, negative = less viability, hits mostly cytotoxic; HT-1080-NT fibrosarcoma viability, CellTiter-Glo ATP luminescence, 48 h; 1.6% of 360,000 active;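 also: NT is the 2HG producing partner of a matched IDH1 knockdown line; potency is read from the fitted curve at half-maximal effect; 0% = DMSO-treated cells and -100% = media-only wells without cells; nearly all actives have a fitted effect of over 55% in size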
#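 Viability of the 2HG-overproducing fibrosarcoma line after 48 hours of compound exposure at 37 degrees C was determined by luminescence with CellTiter-Glo, and concentration-effect curves were then fitted and categorized.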
# HT1080 IDH1KD tx – qHTS for induction of synthetic lethality in tumor cells producing 2HG: qHTS for the HT-1080-IDH1KD cell line. HT-1080 IDH1 knockdown viability, ATP luminescence, 48 h. Potency, µM (titrated, usually from 46.1 µM), without a hit: at the top dose activity, negative = toxicity, actives largely listed as cytotoxic. 2% of 360,000 active. AID 686971, 2013;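 also: potency is read from the fitted curve at half-maximal effect; 0% = DMSO wells and -100% = cell-free medium wells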
#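 HT-1080-IDH1KD cells (IDH1 knocked down), 750/well in RPMI with 5% FBS, treated with compound 48 h at 37 degrees C. Viability by CellTiter-Glo luminescence, normalised to DMSO and no-cell wells; concentration-response curves classed.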
# DT40 TDP1 CPT – qHTS for Inhibitors of human tyrosyl-DNA phosphodiesterase 1 (TDP1): qHTS in cells in presence of CPT | AID 686979, 2013 | 12% of 420,000 active | Potency, µM (highest dose often 46.2 µM), without a hit: at the highest dose activity change, negative = growth inhibition, most hits filed as inhibitors | chicken DT40 Tdp1-/-;hTDP1 cells + 20 nM CPT, ATP luminescence, 48 h; also: potency is read from the fitted curve at half-maximal effect; nearly all actives have a fitted effect of over 55% in size
#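 Chicken DT40 Tdp1-/- cells stably complemented with human TDP1 were seeded at 400 cells/well in medium containing 20 nM camptothecin, exposed to pin-transferred compounds, and grown at 37 °C for at least 48 hr. Viability was read as ATP luminescence.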
# * = called active by the depositor; ? = inconclusive; . = not tested or not shown. This excerpt belongs to a sample that is enriched for hits. Unless noted, calls follow the shape of the dose curve; as a rule, active = well fitted curve in the direction sought with a large enough effect; inconclusive = small, poorly fitted or top-dose-only effect, or another doubt; inactive = no such curve, though single readings can be large; an effect the other way counts as inactive or inconclusive. Unless noted, % is scaled to controls: 0 for no effect and ±100 for the full control effect.
SMILES,ALOX12 inh,IL-1B inflam inh,DT40 TDP1 no CPT,HT1080-NT tox,HT1080 IDH1KD tx,DT40 TDP1 CPT
COC(=O)c1cccc(CSc2nc3ccccc3[nH]2)c1,-5%,3,16µM*,0%,-12%,?
Cc1cc(NC2CCCCC2)nc2ccccc12,-5%,-91*,16µM*,-2%,-5%,?
Cc1ccc(CNS(=O)(=O)c2ccc(F)c(C(=O)Nc3ccc(C)c(F)c3)c2)cc1,-24%,.,-10%,.,.,-14%
CCOCCCn1c(=NC(=O)c2ccco2)c(C(=O)OCC)cc2c(=O)n3cccc(C)c3nc21,-22%,-20,12µM*,0%,-1%,16µM*
CC(=O)Nc1cc(-c2cccc(NS(C)(=O)=O)c2)cn2c(-c3ccccc3)cnc12,?,-16,?,?,?,?
COc1cc(C)cc2oc(=O)c(CC(=O)NCCc3ccccc3)c(C)c12,42%,.,.,.,.,.
O=C(CN1CC(c2ccccc2)CC1=O)N/N=C/c1cc(Br)ccc1O (centres undefined),?,71,6.5µM*,?,?,8.2µM*
O=C(NCC(c1ccc2c(c1)OCO2)N1CCOCC1)C(=O)Nc1cccc(Cl)c1 (centres undefined),-18%,.,12µM*,.,.,?
Cc1oc2cc3c(C(=O)N4CCCCC4)c(C)oc3cc2c1C(=O)N1CCCCC1,0%,21,18µM*,7%,3%,?
CCCc1nc(SC2CCCC2)c2c(=O)n(C)c(=O)n(C)c2n1,34%,33,23µM*,3%,0%,23µM*
Cc1ccccc1C1(O)CCN(C(=O)c2ccc(C#CC(C)(C)O)o2)C1 (centres undefined),7%,.,.,.,.,.
COc1ccc(C2NC(c3ccc(OC)cc3)C(C)C(=O)C2C)cc1 (centres undefined),12%,0,?,-1%,7%,-21%
O=C(NN=Cc1c(O)ccc2ccccc12)C1CC1,-22%,121,5.2µM*,?,12µM*,5.8µM*
O=C1C2C(c3ccccc3)CC=CC2[C@H](c2cccc([N+](=O)[O-])c2)N1Cc1ccccc1 (some centres undefined),0%,0,?,-9%,-6%,16µM*
CC(C(=O)NC(C)(C)C)n1c(C(c2ccccc2)c2ccccc2)nc2ccccc21 (centres undefined),3%,-2,?,-29%,?,?
N#CC(C(=O)NCc1ccccc1)c1nc2ccccc2nc1N1CCCC1 (centres undefined),0%,9,?,-1%,-9%,?
COC(CNC(=O)c1cc(Nc2cc(C)cc(C)c2)nc2ccccc12)OC,2%,.,.,.,.,.
O=S(=O)(O)Oc1ccc(C(c2ccc(OS(=O)(=O)O)cc2)c2ccccn2)cc1,.,.,8%,.,.,-2%
CCOC(=O)CSC1=C(C#N)C(c2ccc(Cl)cc2)CC(=O)N1 (centres undefined),?,-5,?,-10%,-5%,?
Cc1ccc(Nc2nc(N)c([N+](=O)[O-])c(N3CCCC(C)C3)n2)cc1C (centres undefined),-9%,-98*,?,19%,1%,?
COCOc1cccc(CN2CCC2(C)C(=O)Nc2cc(OC)ccc2OC)c1 (centres undefined),1%,24,?,?,-18%,26µM*
